Bioassay records: PubChem, National Center for Advancing Translational Sciences (NCATS)
Compounds with a hit are over-represented: about 0.9% of the library has one in this group of screens.
RXFP1 antag: qHTS Assay for Antagonists of the Relaxin Receptor RXFP1 | Relaxin receptor 1 (Homo sapiens), Q9HBX9 | HEK293-RXFP1, relaxin-stimulated cAMP HTRF, 30 min; hits give low values | actives 0.59% (n = 350,000) | activity change, negative = inhibition, % at 57.5 µM;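 active = activity change of -60% or lower, but not beyond a set lower limit; inconclusive = change between -60% and -40%, or beyond the set limit; inactive = change above -40%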; also: % is scaled to controls: 0 for no effect and ±100 for the full control effect
Target sequence (Q9HBX9 whole entry, looked up): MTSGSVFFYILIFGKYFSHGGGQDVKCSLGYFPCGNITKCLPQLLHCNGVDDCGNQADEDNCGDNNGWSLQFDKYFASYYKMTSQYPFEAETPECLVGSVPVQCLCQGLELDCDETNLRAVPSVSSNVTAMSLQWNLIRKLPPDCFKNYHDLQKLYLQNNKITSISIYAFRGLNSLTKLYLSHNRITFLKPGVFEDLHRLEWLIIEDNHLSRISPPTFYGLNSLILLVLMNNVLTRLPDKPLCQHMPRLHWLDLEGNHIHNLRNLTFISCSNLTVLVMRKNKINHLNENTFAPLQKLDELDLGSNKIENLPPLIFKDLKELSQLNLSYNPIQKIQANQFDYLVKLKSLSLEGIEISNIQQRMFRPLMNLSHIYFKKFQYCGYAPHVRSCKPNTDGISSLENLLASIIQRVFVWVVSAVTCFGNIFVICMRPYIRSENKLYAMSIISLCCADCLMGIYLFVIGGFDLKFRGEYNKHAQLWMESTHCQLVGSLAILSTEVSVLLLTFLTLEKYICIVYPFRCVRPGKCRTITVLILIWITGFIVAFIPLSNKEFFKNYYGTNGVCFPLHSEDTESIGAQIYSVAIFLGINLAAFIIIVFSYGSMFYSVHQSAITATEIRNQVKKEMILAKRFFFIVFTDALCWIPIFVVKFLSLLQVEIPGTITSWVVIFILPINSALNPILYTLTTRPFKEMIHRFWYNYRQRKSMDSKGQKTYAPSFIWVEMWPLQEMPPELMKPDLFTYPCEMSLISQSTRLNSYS
RXFP1 agonist: qHTS Assay for Agonists of the Relaxin Receptor RXFP1; Relaxin receptor 1 (Homo sapiens), Q9HBX9; HEK293T-RXFP1 cAMP TR-FRET, 30 min; response scale: percent of porcine relaxin response, buffer zero; Potency, µM (highest dose often 57.5 µM), without a hit: at the highest dose activation, usual class: activators; actives 0.3% (n = 370,000); AID 2676, 2010; active = well fitted activation curve with a large enough effect; inconclusive = small, poorly fitted or top-dose-only effect; also: potency is read from the fitted curve at half-maximal effect; % is scaled to controls: 0 for no effect and ±100 for the full control effect; nearly all actives have a fitted effect of over 60% in size
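Agonist response is measured as cAMP accumulation in an RXFP1-transfected HEK293T line under PDE4 inhibition. Values are scaled between buffer-only and 29 nM porcine relaxin, and EC50s come from standard Hill equation fits.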
gsp ag: qHTS for Agonist of gsp, the Etiologic Mutation Responsible for Fibrous Dysplasia/McCune-Albright Syndrome: qHTS; gsp mutant cells, cAMP HTRF, 30 min; Potency, µM (top dose mostly 76.9 µM), for the others: at the highest dose activation (cAMP increase), actives largely listed as activators; actives 0.13% (n = 340,000); AID 624287, 2012; active = well fitted activation curve with a large enough effect; inconclusive = small, poorly fitted or top-dose-only effect, or another doubt; inactive = no such curve, though single readings can be large or run the other way; cell line not stated here;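 also: phosphodiesterase inhibitor Ro 20-1724 added with compounds to block cAMP breakdown; potency is read from the fitted curve at half-maximal effect; nearly all actives have a fitted effect of over 60% in size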
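Cells stably selected in G418 were plated at 2000/well, grown 16-24 hr, then given compounds in DMSO with the PDE inhibitor […] (300 uM solution added) for 30 min at 37C; cAMP was read by HTRF.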
gsp antag: qHTS for Antagonists of gsp, the Etiologic Mutation Responsible for Fibrous Dysplasia/McCune-Albright Syndrome: qHTS | gsp-mutant cells, cAMP HTRF, 30 min | Potency, µM (highest dose often 76.9 µM), inactives show top-dose activity change, negative = inhibition, usual class: inhibitors | actives 0.4% (n = 340,000) | AID 624288, 2012; calls by dose curve; cell line not stated here;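 also: intracellular cAMP measured with PDE inhibitor Ro 20-1724 present during compound exposure; potency is read from the fitted curve at half-maximal effect; % is scaled to controls: 0 for no effect and ±100 for the full control effect; nearly all actives have a fitted effect of over 65% in size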
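G418-selected cells were plated in DMEM/10% FBS for 16-24 h at 37C, then treated with compounds plus the PDE inhibitor […] (300 uM solution added) for 30 min at 37C. Intracellular cAMP was measured by HTRF after 30 min lysis at room temperature.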
Starred values were filed as active, the others as inactive; [ ] = remark or other dose.

`COc1cc(CN2CCc3nc(N4CCN(c5ccccn5)CC4)ncc3C2)cc(OC)c1OC` gave RXFP1 antag -79* and RXFP1 agonist 5%.
For Cn1cc([N+](=O)[O-])cc1-c1nc2ccccc2n1C the results were RXFP1 antag 10, RXFP1 agonist 2%, gsp ag 2% and gsp antag -4%.
`Cc1ccc(NC(=S)N(Cc2cccc(Br)c2)CC2CCC(C(=O)O)CC2)cc1` (stereo unspecified) gave RXFP1 antag -7, RXFP1 agonist 0%, gsp ag 8% and gsp antag inconclusive.
For COc1cc(CN2CCc3nc(N4CCN(c5ncccn5)CC4)ncc3C2)cc(OC)c1OC the results were RXFP1 antag -29 and RXFP1 agonist -2%.
`C/C(=N\NC(=O)c1ccccc1[N+](=O)[O-])c1ccc(Br)s1` gave RXFP1 antag -66*, RXFP1 agonist 1%, gsp ag -6%[15.4 µM] and gsp antag 2%.
Screening Cc1cc(Cl)n2nc(C)c(-c3ccc(Cl)cc3)c2n1 returned RXFP1 antag -69*, RXFP1 agonist 2%, gsp ag 11%[15.4 µM] and gsp antag -22%.
For Cc1ccc(N/C(N)=N/c2nc(C)cc(N3CCCCC3)n2)c(C)c1 the results were RXFP1 antag -83*, RXFP1 agonist 0%, gsp ag 9%[15.4 µM] and gsp antag -14%.
For O=C1C=CC(=O)N1c1ccc2c(c1)C(NC(=O)C(F)(F)F)c1ccccc1-2 (stereo unspecified) the results were RXFP1 antag -97*, gsp ag 0% and gsp antag 7%.
O=C(C#Cc1ccccc1)c1ccccc1 was read as RXFP1 antag -107* and gsp ag inconclusive.
CN(C)Cc1nc2c(c(=O)[nH]1)C1(CCCCC1)Cc1ccccc1-2 was read as RXFP1 antag -62*, RXFP1 agonist 2%, gsp ag 18% and gsp antag 6%.
`CCN(C(=O)c1ccco1)c1nnc(-c2ccc(OC)cc2)s1` gave RXFP1 antag -14, RXFP1 agonist inconclusive, gsp ag 32µM* and gsp antag -1%.
For CCOc1ccccc1CN1CCc2nc(N3CCN(c4ccccc4F)CC3)ncc2C1 the results were RXFP1 antag -60* and RXFP1 agonist 6%.
`CCOc1cc(/C=N/NC(=O)c2ccccc2-n2cccc2)ccc1O` gave RXFP1 antag -7, RXFP1 agonist 3%, gsp ag 20% and gsp antag 8%.
Screening Cc1nn(-c2ccccc2)c(C)c1C(=O)OCC(=O)Nc1ccccc1F returned RXFP1 antag 2, RXFP1 agonist 0%, gsp ag -28% and gsp antag -9%.
COc1cc2cc(CCOC(=O)c3ccc(C#N)cc3)oc(=O)c2cc1OC was read as RXFP1 agonist 0% and gsp antag -15%.
O=C(NC12CC3CC(CC(C3)C1)C2)c1ccc(-c2ccc(Br)cc2)o1 was read as RXFP1 antag -12, RXFP1 agonist 0%, gsp ag inconclusive and gsp antag -9%.
Screening O=C(CCCn1c(=S)[nH]c2cc3c(cc2c1=O)OCO3)NC1CC1 returned RXFP1 antag -72*, RXFP1 agonist 4%, gsp ag 0% and gsp antag 16%.
CC(C)(C)c1ccc(C2NC(=O)c3n[nH]c(-c4cccs4)c32)cc1 (stereo unspecified) was read as RXFP1 antag -17 and RXFP1 agonist 3%.
Screening C[C@H](CO)N1C[C@H](C)[C@H](CN(C)S(=O)(=O)c2ccc(F)cc2)Oc2ncc(Br)cc2C1=O returned RXFP1 antag 2 and gsp ag inconclusive.
Screening CSc1nc(C)cc(SCC(=O)Nc2ccccc2)n1 returned RXFP1 antag -9, RXFP1 agonist 2%, gsp ag 32µM* and gsp antag inconclusive.
Screening Cc1cccc(N2CCN(C(=O)c3ccc4c(c3)OCCO4)CC2)c1C returned RXFP1 antag -26, RXFP1 agonist 2%, gsp ag -24%[15.4 µM] and gsp antag -6%.
Screening COc1cc2cc(CN(CCCN3CCOCC3)Cc3nnnn3Cc3ccccc3)c(=O)[nH]c2cc1OC returned RXFP1 antag -5, RXFP1 agonist 2%, gsp ag 4%[15.4 µM] and gsp antag 8.9µM*.
`CCc1ccc(OCC(=O)N(Cc2ccc(C)o2)C2CCS(=O)(=O)C2)cc1` (stereo unspecified) gave RXFP1 antag 4 and RXFP1 agonist 2%.
Screening Cc1ccc(-c2c(C)sc(NC(=O)C3C4CCC(O4)C3C(=O)O)c2C(=O)OC(C)C)cc1 (stereo unspecified) returned RXFP1 antag -12, RXFP1 agonist 6%, gsp ag 26% and gsp antag -11%.
Cc1ccccc1N(C(=O)c1snc(C(N)=O)c1N)C(C(=O)NCc1ccccc1)c1ccc(O)cc1 (stereo unspecified) was read as RXFP1 antag -30, RXFP1 agonist 12%, gsp ag -31%[15.4 µM] and gsp antag 11%.
`Cc1nc2ccccc2n1CC(O)COc1ccc(C(=O)O)cc1` (stereo unspecified) gave RXFP1 antag 1 and RXFP1 agonist -1%.
For CC1=NOC(=O)/C1=C/c1ccc(-c2ccc(Cl)cc2)o1 the results were RXFP1 agonist -3%.
COC(=O)c1ccc2c(=O)n(CCCN3CCCC3=O)c(=S)[nH]c2c1 was read as RXFP1 antag 24, RXFP1 agonist -1%, gsp ag inconclusive and gsp antag -11%.
O=C1C(Cl)=C(NC(=O)c2ccccc2)C(=O)C(Cl)=C1NC(=O)c1ccccc1 was read as RXFP1 antag -105*, RXFP1 agonist -4%, gsp ag 6%[15.4 µM] and gsp antag inconclusive.
Screening O=c1c2c(-c3ccc([N+](=O)[O-])cc3)csc2nc2n1CCC2 returned RXFP1 antag 11, RXFP1 agonist inconclusive, gsp ag 22µM* and gsp antag 10%.
`c1ccc2c(c1)[nH]c1c(N3CCCC3)ncnc12` gave RXFP1 antag -11, RXFP1 agonist 0%, gsp ag inconclusive and gsp antag inconclusive.
Screening O=C(C1=C[C@@H](c2ccc(C(F)(F)F)cc2)C[C@@H](OCCCCO)O1)N1CCCCCCC1 returned gsp antag 11µM*.
For CCC(C)NC(=O)c1sc2ncccc2c1-n1c(C)ccc1C (stereo unspecified) the results were RXFP1 antag -13 and RXFP1 agonist 0%.
`O=C(COC(=O)c1n[nH]c2ccccc12)Nc1ccccc1` gave RXFP1 antag -18, RXFP1 agonist -2% and gsp ag -5%[15.4 µM].
`Cc1ccc(-n2c(=S)[nH]c3sc4c(c3c2=O)CCC4)cc1` gave RXFP1 antag -1, RXFP1 agonist 13µM*, gsp ag 55%[15.4 µM] and gsp antag 12%.
For Cc1ccccc1-n1c2nc(=O)[nH]c(=O)c-2cc2c(Cl)cccc21 the results were RXFP1 antag 14 and RXFP1 agonist 7%.
